Inconclusive results are not listed. Where a call stands in place of a potency, no number is given. The source made the active and inactive calls. Calls come from the whole dose curve.
These compounds were tested against Vitamin D3 receptor (Homo sapiens) (UniProt P11473) (assay: qHTS assay for small molecule antagonists of vitamin D receptor signaling (AID 588541)). Details: HEK293T VDR-UAS-bla, beta-lactamase ratio, antagonist mode; series mostly up to 76.7 µM.
Description: NIH Chemical Genomics Center [NCGC]
U.S. Environmental Protection Agency [EPA]
National Institutes of Environmental Health Sciences [NIEHS]
National Toxicology Program [NTP]
The Vitamin D receptor (VDR) is a member of nuclear hormone receptor superfamily and it plays a critical role in calcium homeostasis and bone metabolism. It plays a role in inducing cell differentiation, inhibiting cell growth and in thrombogenicity. So, VDR that mediates these effects represents a pharmacological target in prevention and treatment of hyperproliferative malignancies, such as cancer and psoriasis, cardiovascular, immunological, inflammatory and renal diseases etc.
NCGC Assay Protocol Summary
Using a beta-lactamase reporter-gene under control of Vitamin D receptor (VDR) response element, a cell-based assay [GeneBLAzer (VDR -UAS-bla assay developed by Invitrogen] was used to measure VDR ligands signaling. GeneBLAzer VDR -UAS-bla HEK293T cells were used with assay medium containing 2% charcoal-stripped FBS. The assay was performed in clear bottom black Greiner 1536-well plates. Library compounds were measured for their ability to inhibit the reporter gene activity. Compounds were screened in a titration series in 1536-well format. The fluorescence intensity (405 nm excitation, 460/530 nm emission) was measured using an EnVision plate reader. Data was normalized relative to 1-alpha,25-Dihydroxy vitaminD3 control (50 nM, 100%) and DMSO only wells (basal, 0%). Concentration-response titration points for each compound were fitted to the Hill equation yielding concentrations of half-maximal inhibition (IC50) and maximal response (efficacy) values.
qHTS protocol for VDR beta-lactamase assay in antagonist mode
[Step] [Parameter] [Value] [Description]
1. Reagent; 5 uL; 2000 cells/well
2. Incubation; 37 C for 5 hrs
4. Controls (DMSO); 23 nL,
5. Agonist (Stimulator); 1uL; 1-alpha,25-Dihydroxy vitaminD3 at 50 nM and 3 nM final concentrations
6. Incubation; 37 C for 16 hrs
7. Detection reagent; 1 uL of CCF4-dye
8. Incubation; RT for 2 hrs
9. Detection; Fluorescence; Envision plate reader

Chain of Vitamin D3 receptor (Homo sapiens) (P11473 whole entry, looked up): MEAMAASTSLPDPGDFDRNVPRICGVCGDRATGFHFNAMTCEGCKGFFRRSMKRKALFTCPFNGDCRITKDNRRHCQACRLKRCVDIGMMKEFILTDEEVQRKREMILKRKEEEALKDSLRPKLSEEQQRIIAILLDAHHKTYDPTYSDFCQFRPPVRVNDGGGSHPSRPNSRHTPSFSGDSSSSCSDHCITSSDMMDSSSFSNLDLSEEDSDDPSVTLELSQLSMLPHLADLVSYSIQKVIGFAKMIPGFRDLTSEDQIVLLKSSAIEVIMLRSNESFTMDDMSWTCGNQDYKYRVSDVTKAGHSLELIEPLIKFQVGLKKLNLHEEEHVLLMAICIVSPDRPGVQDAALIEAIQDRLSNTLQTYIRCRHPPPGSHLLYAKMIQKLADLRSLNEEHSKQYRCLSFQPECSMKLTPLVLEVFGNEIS

Question: How did the Potency turn out when O=Cc1ccco1 was run?
Answer: The Potency was “inactive”.

Question: How did the Potency turn out when CCOP(=O)(OCC)O/C(=C/Cl)c1ccc(Cl)cc1Cl was run?
Answer: The Potency was “inactive”.

Question: With O=C(O)C(Cl)(Cl)Cl as the compound, how does the Potency read?
Answer: Its Potency is “inactive”.

Question: For CCCCCl, which Potency is on record?
Answer: Its Potency is “inactive”.

Question: How did the Potency turn out when C[C@]12CCC(=O)C[C@@H]1CC[C@@H]1[C@@H]2CC[C@]2(C)[C@@H](O)CC[C@@H]12 was run?
Answer: The Potency was “inactive”.

Question: With ClCC1CO1 (centres undefined) as the compound, how does the Potency read?
Answer: The Potency was “inactive”.

Question: With [O]=[Cr](=[O])([OH])[O][Cr](=[O])(=[O])[OH] as the compound, how does the Potency read?
Answer: The Potency was “inactive”.

Question: How did the Potency turn out when CCCSP(=O)(OCC)SCCC was run?
Answer: The Potency was “inactive”.

Question: How did the Potency turn out when S=C=S was run?
Answer: The Potency was “inactive”.

Question: For Clc1ccccc1Cl, which Potency is on record?
Answer: The Potency was “inactive”.

Question: COC1=CC(=O)O[C@@H](/C=C/c2ccccc2)C1 was tested. Which Potency did it give?
Answer: The Potency was “inactive”.

Question: Which Potency does the source give for O=C/C=C/c1ccccc1 here?
Answer: The Potency was “inactive”.

Question: Which Potency does the source give for C=CCN=C=S here?
Answer: Its Potency is “inactive”.

Question: For O=C1CCO1, which Potency is on record?
Answer: Its Potency is “inactive”.

Question: How did the Potency turn out when ClC(Cl)(Cl)Cl was run?
Answer: Its Potency is “inactive”.

Question: With CCCCCCCCOC(=O)c1ccccc1C(=O)OCCCCCCCC as the compound, how does the Potency read?
Answer: The Potency was “inactive”.

Question: With [O]=[Cd] as the compound, how does the Potency read?
Answer: Its Potency is “inactive”.

Question: Which Potency does the source give for C[C@H]1CC[C@@H]2[C@@H](C)[C@H]3[C@H](C[C@H]4[C@@H]5CC=C6CC(O[C@@H]7O[C@H](CO)[C@H](O)[C@H](O[C@@H]8O[C@H](CO)[C@@H](O)[C@H](O)[C@H]8O)[C@H]7O[C@H]7O[C@@H](C)[C@H](O)[C@@H](O)[C@H]7O)CC[C@]6(C)[C@H]5CC[C@]34C)N2C1 (some centres undefined) here?
Answer: Its Potency is “inactive”.

Question: With N#CN as the compound, how does the Potency read?
Answer: Its Potency is “inactive”.

Question: How did the Potency turn out when CC(C)CCON=O was run?
Answer: The Potency was “inactive”.

Question: How did the Potency turn out when NNC(N)=O was run?
Answer: The Potency was “inactive”.

Question: With CCOC(=O)c1ccccc1C(=O)OCC as the compound, how does the Potency read?
Answer: Its Potency is “inactive”.

Question: With O=[N+]([O-])c1ccc(F)c([N+](=O)[O-])c1 as the compound, how does the Potency read?
Answer: Its Potency is “inactive”.

Question: With O=C(O)c1cc[c]([Hg][Cl])cc1 as the compound, how does the Potency read?
Answer: The Potency was 39.8 µM (active).

Source: PubChem BioAssay (NCATS)
